PfHsp90 yeast 2: growth inhibition of PfHsp90-expressing yeast, primary screen, antimalarial PfHsp90 inhibitor project, S. cerevisiae, BacTiter-Glo luminescence, single point, set 2 | BacTiter-Glo ATP, 48 h; yeast lacking PDR1 and PDR3 efflux regulators | inhibition, % at 9.4 µM | 310,000 tested, 0.32% active | AID 504621, 2011;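 active means every replicate shows inhibition above about 80%, whatever the replicate mean, limit read from the data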
SKKanGAS inh: S. pyogenes SKKanGAS growth inhibitors in kanamycin, primary screen, streptokinase expression inhibitor project, SKKanGAS strain, BacTiter-Glo luminescence. 6 h. inhibition, % at 7.5 µM. 300,000 tested, 1.3% active. AID 1662, 2009;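 active means mean replicate score, as percent of positive control median, at least 50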;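 further: strain carries kanamycin resistance gene driven by streptokinase promoter and grows in 40 µg/ml kanamycin; loss of luminescence reflects streptokinase promoter inhibition or plain growth inhibition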
NALP1 yeast inh: NALP1 inflammasome inhibitors in reconstituted yeast, colorimetric, S. cerevisiae, triplicate retest | S. cerevisiae NALP1/ASC/caspase-1 growth, X-gal OD620, 72 h | inhibition, % at 10 µM | 280,000 tested, 0.61% active | AID 2071, 2009; in the data active means inhibition mostly above about 24%, no sharp cut-off; inactive means mostly below about 32%
tim23-1 inh: growth inhibitors of tim23-1 mutant yeast, primary screen, luminescence, uHTS | 330,000 tested, 1.3% active | inhibition, % at 20 µM | S. cerevisiae tim23-1 growth, BacTiter-Glo luminescence, 24 h;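 active means growth inhibition of the mutant yeast at or above 50%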;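 further: temperature-sensitive mutant grown at 25 °C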
tim10-1 inh: growth inhibitors of tim10-1 mutant yeast, primary screen, luminescence, uHTS | S. cerevisiae tim10-1 ts strain growth, BacTiter-Glo, 24 h | inhibition, % at 20 µM | 330,000 tested, 2.2% active | AID 463190, 2010;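 active means inhibition of at least 40%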;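 further: mutant grown at 25 °C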
TIM10 inh: growth inhibitors of isogenic TIM10 control yeast, primary screen, counter-screen for tim10-1 yeast inhibitor project, luminescence, uHTS; S. cerevisiae TIM10 strain growth, BacTiter-Glo luminescence, 24 h; inhibition, % at 10 µM; 330,000 tested, 1.4% active;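 active means inhibition of 40% or more at the single tested concentration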;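 further: wild-type TIM10 isogenic control strain grown at permissive 25 °C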
tim10-1 conf: growth inhibitors of tim10-1 mutant yeast, confirmation, single concentration, luminescence, S. cerevisiae; shares compounds with tim10-1 inh; S. cerevisiae tim10-1 ts strain growth, BacTiter-Glo, 24 h; inhibition, % at 20 µM; 7,400 tested, 56% active; AID 463213, 2010;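 active means inhibition of yeast growth at or above a set limit in either of two repeat tests at 20 µM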;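 further: tim10-1 mutant grown at permissive 25 °C to find synthetic lethal compounds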
tim10 confirm: growth inhibitors of wild-type TIM10 yeast, confirmation, counter-screen for tim10-1 synthetic lethality project, single concentration, luminescence, S. cerevisiae | shares compounds with TIM10 inh | S. cerevisiae tim10 strain growth, BacTiter-Glo luminescence, 24 h | inhibition, % at 10 µM | 4,600 tested, 63% active | AID 463215, 2010;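 active means inhibition of yeast growth at or above a set limit in either of two replicates at 10 µM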; further: this counterscreen used the strain with wild-type TIM10
tim23-1 conf: tim23-1 mutant yeast growth inhibitors, confirmation, luminescence, single concentration. 4,400 tested, 83% active. shares compounds with tim23-1 inh. inhibition, % at 20 µM. S. cerevisiae tim23-1 growth, BacTiter-Glo luminescence, 24 h;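 active means inhibition above about 39% in either of two replicate wells at 20 µM, limit read from the data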;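 further: temperature-sensitive tim23-1 mutant grown at 25 °C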
Of the large screens only hits and unclear results are named; the others gave an inactive call (follow-up assays come after a bar, where shown). Most compounds without a hit are left out; they make up all but 4.8% or so of the library.

CN1CCN(/N=C/c2ccc(N(c3ccccc3)c3ccccc3)cc2)CC1	tim23-1 inh 76.3, tim10-1 inh 49.6 | tim10-1 conf inactive | tim23-1 conf inactive
CCNC(=S)NNC(=O)c1cc(-c2cccc(OC)c2)nc2ccccc12	tim23-1 inh 56.2, tim10-1 inh 56.0 | tim10-1 conf 50.3 | tim23-1 conf 53.7
N#C/C(=N\Nc1ccccc1)C(N)=S	none
O=C(NCCc1ccccc1)C(=O)c1c(-c2ccccc2)cc2ccccn12	tim23-1 inh 53, tim10-1 inh 51 | tim10-1 conf 36 | tim23-1 conf 54
Cc1cc(N)n2ncc(-c3cccc(Br)c3)c2n1	tim23-1 inh 81.5, tim10-1 inh 45.6, TIM10 inh 51.4 (no result: SKKanGAS inh) | tim10-1 conf 50.2 | tim10 confirm 52.5 | tim23-1 conf 40.0
Cc1ccc(-c2cc(N)n(-c3ccc(C)cc3)n2)cc1	none
CCS(=O)(=O)c1ccc2c(c1)N(S(=O)(=O)c1cccs1)CC(C(=O)O)O2 (stereo unspecified)	none
Cc1nn2c(NCc3ccccn3)cc(C(C)(C)C)nc2c1-c1ccccc1	PfHsp90 yeast 2 120, SKKanGAS inh 97, tim23-1 inh 58, tim10-1 inh 62, TIM10 inh 56 (no result: NALP1 yeast inh) | tim10-1 conf 37 | tim10 confirm 72 | tim23-1 conf 62
COc1ccccc1/C=C1\N=C(C(C)(C)C)OC1=O	tim23-1 inh 51.2, tim10-1 inh 44.4, TIM10 inh 46.7 | tim10-1 conf 47.0 | tim10 confirm 34.4 | tim23-1 conf 67.1
CCCn1c(NC(=O)c2ccc([N+](=O)[O-])o2)nc2ccccc21	tim23-1 inh 50.5, tim10-1 inh 54.8, TIM10 inh 41.4 (no result: NALP1 yeast inh) | tim10-1 conf 48.8 | tim10 confirm 60.9 | tim23-1 conf 58.1
CC(C)(C)c1nn(-c2ccccc2)c2[nH]c(=O)c(CNc3ccc4c(c3)OCCO4)cc12	PfHsp90 yeast 2 121.0, tim23-1 inh 82.9, tim10-1 inh 67.8, TIM10 inh 56.3 | tim10-1 conf 64.8 | tim10 confirm 43.5 | tim23-1 conf 82.9
COc1ccccc1/C=C(\C#N)C(=O)c1cccn1C	tim23-1 inh 58.5, tim10-1 inh 43.2 | tim10-1 conf inactive | tim23-1 conf 50.1
Nc1cccc2c1C(=O)N(C(=O)/C=C/c1ccc(F)cc1)C2=O	tim23-1 inh 74, tim10-1 inh 59, TIM10 inh 49 | tim10-1 conf 61 | tim10 confirm 47 | tim23-1 conf 86
N#C/C(=C\c1ccccc1[N+](=O)[O-])C(=O)NC1CCCCC1	tim23-1 inh 75.7, tim10-1 inh 75.0, TIM10 inh 72.4 | tim10-1 conf 84.2 | tim10 confirm 83.2 | tim23-1 conf 73.3
CCCOc1ccc(N2C(=O)CC(N(CCc3ccc(OC)c(OC)c3)C(=O)c3ccccc3)C2=O)cc1 (stereo unspecified)	none
O=C1C=CC(=O)N1N(c1ccccc1)c1ccccc1	PfHsp90 yeast 2 96, NALP1 yeast inh 105, tim23-1 inh 55, tim10-1 inh 65, TIM10 inh 54 | tim10-1 conf 67 | tim10 confirm 61 | tim23-1 conf 47
CCOC(=O)N/N=C/c1c(C)nn(-c2cccc(C(F)(F)F)c2)c1Cl	tim23-1 inh 58.0, tim10-1 inh 47.4 | tim10-1 conf 35.5 | tim23-1 conf 60.2
S=c1[nH]nc(C2CCCCC2)n1/N=C/c1ccccc1Br	tim23-1 inh 51.6, tim10-1 inh 41.9 | tim10-1 conf inactive | tim23-1 conf 63.3
CCNc1nc(OC)nc(SCC(=O)Nc2ccccc2)n1	none
CCN1CCN(C(=O)C2CCC(=O)N(Cc3cccc(C(F)(F)F)c3)C2)CC1 (stereo unspecified)	none
CCCN(Cc1ccccc1)C(=S)Nc1ccc(C(C)=O)cc1	none (no result: PfHsp90 yeast 2)
COc1ccc(C2c3cc(OC)c(OC)cc3CC3C(=O)OCC32)cc1OC (stereo unspecified)	none (no result: SKKanGAS inh, NALP1 yeast inh, tim23-1 inh, tim10-1 inh, TIM10 inh)
CNC(=O)c1c(C)nc(SCC(=O)NCc2ccc(OC)cc2)c(C#N)c1-c1ccco1	none
N#Cc1sc(NCc2cccc(Cl)c2)nc1Cl	tim23-1 inh 69, tim10-1 inh 58, TIM10 inh 44 | tim10-1 conf 49 | tim10 confirm 43 | tim23-1 conf 57
Cc1ccc(-c2nnc(C)c(N3CCCC3)n2)cc1	tim23-1 inh 54, tim10-1 inh 42 | tim10-1 conf inactive | tim23-1 conf 69
N#C/C(=C\c1cc(Br)ccc1F)C(=O)NC1CC1	tim23-1 inh 89.8, tim10-1 inh 76.7, TIM10 inh 51.5 | tim10-1 conf 60.2 | tim10 confirm 80.5 | tim23-1 conf 91.2
O=C(C1CC1)N1CCc2cc(S(=O)(=O)NCCCN3CCCCC3)ccc21	none
CCC(/C=C1\Sc2ccc(OC)cc2N1CCO)=C\c1sc2ccc(OC)cc2[n+]1CCO	tim23-1 inh 64, tim10-1 inh 62, TIM10 inh 49 (no result: SKKanGAS inh) | tim10-1 conf 49 | tim10 confirm inactive | tim23-1 conf 53
CC(C)CNC(=S)NC(=O)c1ccc([N+](=O)[O-])cc1	tim23-1 inh 53 | tim10-1 conf 32 | tim23-1 conf 42
COc1ccc(C(=O)NCC(=O)OCc2ccc(Br)cc2)cc1	none
CN(C)C(=S)Nc1cccc(C(F)(F)F)c1	none
Fc1ccccc1CSc1ncnc2c1oc1ccccc12	none
COc1ccc(NC(=S)NNC(=O)C2CC2c2ccc(C)cc2)cc1 (stereo unspecified)	none
COc1c(Cl)ccc(Cl)c1C(=O)NCc1ccco1	none
Cc1cccc(NC(=O)c2ccc([N+](=O)[O-])o2)c1C	tim23-1 inh 50.1, tim10-1 inh 62.2, TIM10 inh 55.7 | tim10-1 conf 60.8 | tim10 confirm 41.7 | tim23-1 conf 39.4
C=C(C)COc1ccc(-c2n[nH]c(C)c2Oc2ccccc2OC)c(O)c1	none
Cc1c(Cl)cccc1N=c1c([N+](=O)[O-])nn(-c2ccccc2)n1O	none
CC(C)(C)NC(=O)C(c1ccc(Cl)cc1)N(Cc1ccco1)C(=O)CCl (stereo unspecified)	tim23-1 inh 51.3, tim10-1 inh 53.4 | tim10-1 conf 38.0 | tim23-1 conf 48.5
C#CCOCCOCCOCCNc1nc(N2CCN(C(=O)CCCCCCCCCCNC(=O)[C@H](CCCCN)n3cc(C[C@@H](C)CC)nn3)CC2)nc(N2CCN(C(=O)CCCCCCCCCCNC(=O)[C@H](CCCCN)n3cc(C[C@@H](C)CC)nn3)CC2)n1	SKKanGAS inh inconclusive (no result: NALP1 yeast inh, tim23-1 inh, tim10-1 inh, TIM10 inh)

Screening data: PubChem BioAssay, several laboratories
